# Measurements as given in PubChem BioAssay.
# Active and inactive are the calls of the source.
# Legend:
# [1] = test system: PRMT1 (protein arginine N-methyltransferase 1); assay: PRMT1 binders on small-molecule microarrays, primary screen, biochemical, small-molecule microarray, 635 nm fluorescence (AID 1088); settings: small-molecule microarray binding, higher = more signal;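 further: binding of Prmt1 protein to compounds spotted on small-molecule microarray slides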
# [2] = yeast growth modulation, basal conditions, primary screen, YJM789 clinical isolate, OD600, 24 h (AID 1089);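 further: growth of clinical yeast isolate S. cerevisiae YJM 789 seeded 1000 cells per well; test concentration not given here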; settings: S. cerevisiae YJM789 growth, higher = more signal, called active from +8 up or from −8 down
# [3] = fission yeast growth modulation, primary screen, strain 972, OD600, 24 h, no modulator (AID 1090);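 further: basal condition with compound alone and no growth modifier present; test concentration not given here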; settings: S. pombe 972 growth, higher = more signal, called active from +8 up or from −8 down
# [4] = S. cerevisiae growth modulation with rapamycin, primary screen, strain BY4716, OD600, 96 h (AID 1091); settings: higher = more signal, called active from +8 up or from −8 down; further: test concentration not given here
# [5] = target: Torsin-1A-interacting protein 2 (Homo sapiens) (UniProt Q8NFQ8); assay: LULL1 binders on small-molecule microarray, primary screen, cell lysate, human LULL1 lysate, 635/667 nm fluorescence (AID 1092); settings: hLULL1 lysate binding, 635 nm fluorescence, higher = more signal;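 further: probe is lysate of COS7 cells overexpressing human LULL1; score merges per-feature 667 nm fluorescence with signal-to-noise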
# Sequence of Torsin-1A-interacting protein 2 (Homo sapiens) (Q8NFQ8 whole entry, looked up): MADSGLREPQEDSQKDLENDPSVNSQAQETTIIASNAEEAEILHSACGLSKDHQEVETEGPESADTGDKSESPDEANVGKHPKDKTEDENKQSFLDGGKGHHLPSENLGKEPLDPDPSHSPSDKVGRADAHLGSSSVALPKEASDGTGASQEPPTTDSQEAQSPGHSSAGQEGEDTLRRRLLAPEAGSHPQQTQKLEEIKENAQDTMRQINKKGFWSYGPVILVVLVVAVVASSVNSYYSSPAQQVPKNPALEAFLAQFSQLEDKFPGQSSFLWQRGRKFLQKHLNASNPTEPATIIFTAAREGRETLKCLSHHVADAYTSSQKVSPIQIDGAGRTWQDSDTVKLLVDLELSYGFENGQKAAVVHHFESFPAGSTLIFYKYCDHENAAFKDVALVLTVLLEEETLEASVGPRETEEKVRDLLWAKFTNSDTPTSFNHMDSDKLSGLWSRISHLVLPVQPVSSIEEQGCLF
# [6] = E. coli growth modulation, two-sided OD650, primary screen, E. coli filamentation project, strain DRC41, 24 h (AID 1093); settings: OD650, 24 h, higher = more signal, called active from +8 up or from −8 down;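 further: MC1000 strain lacking acrAB efflux and sulA so SOS filamentation is blocked; test concentration not given here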
# [7] = small-molecule microarray binders of probe aLefty2, primary screen, biochemical, biotinylated probe, 635/667 nm fluorescence (AID 1094); settings: higher = more signal;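 further: score merges spot fluorescence near 667 nm with spot signal-to-noise ratio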
# [8] = test system: Noggin (protein binding on small-molecule microarray); assay: Noggin binders on small-molecule microarray, primary screen, biochemical, 635/667 nm fluorescence (AID 1095); settings: 635 nm fluorescence, higher = more signal;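 further: score merges 667 nm feature fluorescence with signal to noise over triplicate slides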
# [9] = target: Neurogenic locus notch homolog protein 3 (Homo sapiens) (UniProt Q9UM47); assay: NOTCH3 binders on small-molecule microarray, primary screen, biochemical, 635/667 nm fluorescence (AID 1096); settings: NOTCH3 binding, 635 nm fluorescence, higher = more signal
# Sequence of Neurogenic locus notch homolog protein 3 (Homo sapiens) (Q9UM47 whole entry, looked up): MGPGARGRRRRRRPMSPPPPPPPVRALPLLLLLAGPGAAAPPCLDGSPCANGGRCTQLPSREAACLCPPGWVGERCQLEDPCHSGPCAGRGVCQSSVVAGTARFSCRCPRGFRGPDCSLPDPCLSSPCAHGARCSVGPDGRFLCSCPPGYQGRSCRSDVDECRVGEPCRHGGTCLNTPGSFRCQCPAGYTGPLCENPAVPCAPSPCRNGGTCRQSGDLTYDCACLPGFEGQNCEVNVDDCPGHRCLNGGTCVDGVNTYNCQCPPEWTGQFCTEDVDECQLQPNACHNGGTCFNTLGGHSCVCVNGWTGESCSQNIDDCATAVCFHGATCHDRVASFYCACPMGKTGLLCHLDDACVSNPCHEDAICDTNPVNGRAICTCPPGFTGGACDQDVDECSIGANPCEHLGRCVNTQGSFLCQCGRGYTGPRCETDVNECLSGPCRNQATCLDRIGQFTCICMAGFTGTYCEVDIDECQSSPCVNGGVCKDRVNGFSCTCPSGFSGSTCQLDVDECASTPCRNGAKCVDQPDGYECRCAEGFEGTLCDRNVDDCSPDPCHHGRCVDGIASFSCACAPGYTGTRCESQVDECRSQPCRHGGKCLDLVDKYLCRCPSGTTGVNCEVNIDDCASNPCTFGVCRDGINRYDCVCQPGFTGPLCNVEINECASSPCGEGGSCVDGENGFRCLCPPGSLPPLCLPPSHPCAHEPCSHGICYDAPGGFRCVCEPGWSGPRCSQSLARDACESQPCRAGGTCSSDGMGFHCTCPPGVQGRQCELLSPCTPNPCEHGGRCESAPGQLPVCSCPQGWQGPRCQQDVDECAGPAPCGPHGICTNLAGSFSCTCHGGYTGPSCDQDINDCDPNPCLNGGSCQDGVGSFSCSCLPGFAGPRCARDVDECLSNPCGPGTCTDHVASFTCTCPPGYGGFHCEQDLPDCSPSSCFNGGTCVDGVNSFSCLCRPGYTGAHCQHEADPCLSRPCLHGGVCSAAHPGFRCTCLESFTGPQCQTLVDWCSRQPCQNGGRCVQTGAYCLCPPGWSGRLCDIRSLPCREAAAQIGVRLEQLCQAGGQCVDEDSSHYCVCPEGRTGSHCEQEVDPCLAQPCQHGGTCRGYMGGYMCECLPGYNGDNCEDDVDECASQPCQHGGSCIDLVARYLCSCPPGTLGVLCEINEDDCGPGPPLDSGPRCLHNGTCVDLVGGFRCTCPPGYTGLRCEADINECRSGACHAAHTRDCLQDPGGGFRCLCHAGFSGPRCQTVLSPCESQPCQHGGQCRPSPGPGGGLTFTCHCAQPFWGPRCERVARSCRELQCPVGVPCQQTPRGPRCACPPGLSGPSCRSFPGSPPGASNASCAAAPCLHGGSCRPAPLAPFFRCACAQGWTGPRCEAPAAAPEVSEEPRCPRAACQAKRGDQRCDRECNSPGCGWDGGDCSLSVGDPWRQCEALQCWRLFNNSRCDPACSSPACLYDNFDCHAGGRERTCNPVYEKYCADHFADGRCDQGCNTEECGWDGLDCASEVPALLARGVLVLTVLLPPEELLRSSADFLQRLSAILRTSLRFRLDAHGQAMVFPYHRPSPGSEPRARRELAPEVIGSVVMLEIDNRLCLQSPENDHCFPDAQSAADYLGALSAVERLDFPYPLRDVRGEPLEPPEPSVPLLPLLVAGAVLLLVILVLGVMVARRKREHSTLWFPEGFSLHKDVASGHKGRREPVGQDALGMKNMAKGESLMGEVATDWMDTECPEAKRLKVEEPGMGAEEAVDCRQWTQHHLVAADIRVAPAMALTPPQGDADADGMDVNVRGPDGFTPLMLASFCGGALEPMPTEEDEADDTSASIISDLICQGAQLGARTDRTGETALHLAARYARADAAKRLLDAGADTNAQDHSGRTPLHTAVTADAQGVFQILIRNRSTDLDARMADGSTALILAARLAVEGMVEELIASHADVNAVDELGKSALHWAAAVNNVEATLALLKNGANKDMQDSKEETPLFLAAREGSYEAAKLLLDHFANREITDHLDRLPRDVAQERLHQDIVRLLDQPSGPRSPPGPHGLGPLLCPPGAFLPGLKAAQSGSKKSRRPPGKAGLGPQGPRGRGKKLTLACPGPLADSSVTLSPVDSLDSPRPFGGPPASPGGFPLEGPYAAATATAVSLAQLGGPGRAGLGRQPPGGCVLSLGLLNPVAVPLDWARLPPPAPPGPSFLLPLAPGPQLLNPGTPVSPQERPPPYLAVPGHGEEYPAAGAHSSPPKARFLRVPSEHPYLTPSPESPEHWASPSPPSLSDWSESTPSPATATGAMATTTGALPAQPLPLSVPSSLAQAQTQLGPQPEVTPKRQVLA
# [10] = small-molecule microarray binders of probe aEGFR, primary screen, biochemical, biotinylated probe, 635/667 nm fluorescence (AID 1097); settings: higher = more signal;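 further: probe is a biotinylated anti-EGFR antibody binding compounds printed on slides; score combines fluorescence near 667 nm and signal to noise of each spot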
SMILES,composite z-score [1],z-score [2],z-score [3],z-score [4],composite z-score [5],z-score [6],composite z-score [7],composite z-score [8],composite z-score [9],composite z-score [10]
COc1ccc(NN2C(C(O)c3ccc([N+](=O)[O-])cc3)C=CC3C(=O)N(C4CCCCC4)C(=O)C32)cc1 (stereo not given),0.849,0.346 (inactive),0.811 (inactive),0.572 (inactive),2.69,-0.103 (inactive),0.192,-0.0162,1.09,-0.143
C=C(CCCC)/C(=C/C[C@@H](OC(C)=O)c1ccccc1OCCO)c1cnc2ccccc2c1,1.3,0.182 (inactive),-0.727 (inactive),0.0058 (inactive),1.1,0.468 (inactive),-0.0208,0.61,0.513,-0.0675
C=CCOC(=O)[C@@H]1[C@H]2C(=O)O[C@H](c3ccccc3)[C@H](c3ccccc3)N2[C@H](c2ccc(OCCOC(=O)[C@@H]3C[C@@H]4C(=O)N[C@@H](CCCC[N+](C)(C)C)C(=O)N4[C@@H]3c3cccc(OCCO)c3)cc2)[C@@]12C(=O)Nc1ccc(I)cc12,1.56,1.02 (inactive),-0.945 (inactive),0.115 (inactive),2.94,-0.674 (inactive),-0.0063,1.47,1.13,0.0321
COc1ccc(C(=O)Nc2ccc(CN3C(=O)[C@@]4(O[C@@H](CCn5cc([C@H](O)c6ccccc6)nn5)[C@H]([Si](C)(C)c5ccc(OC)cc5)[C@H]4C)c4ccccc43)cc2)cc1,1.46,0.188 (inactive),-0.807 (inactive),1.66 (inactive),1.11,-0.351 (inactive),-0.136,0.323,0.378,-0.134
CCC(CC)C(O)C1C=CC2C(=O)N(C)C(=O)C2N1Nc1ccccc1 (stereo not given),1.02,-0.0298 (inactive),-0.575 (inactive),0.0024 (inactive),3.07,0.103 (inactive),-0.0321,-0.0929,1.06,-0.0828
COc1ccc(C(=O)Nc2ccc(CN3C(=O)[C@@]4(O[C@@H](CC(=O)N5CCC[C@H]5CO)[C@H]([Si](C)(C)c5ccc(OC)cc5)[C@H]4C)c4ccccc43)cc2)cc1,1.55,-0.466 (inactive),-0.838 (inactive),-0.436 (inactive),2.07,0.632 (inactive),-0.0134,1.05,1.09,0.131
O=C1O[C@H](c2ccccc2)[C@H](c2ccccc2)N2[C@H]1[C@@H](C(=O)Nc1nc3ccccc3s1)[C@]1(C(=O)Nc3ccc(C#CCCO)cc31)[C@H]2c1ccc(OCCO)cc1,1.55,0.737 (inactive),0.933 (inactive),2.84 (inactive),3.19,0.0573 (inactive),-0.137,1.72,1.12,-0.0368
O=C1NC(=O)C2C1C=CC(C(O)Cc1ccccc1)N2Nc1ccc(Cl)cc1Cl (stereo not given),-0.403,-4.33 (inactive),-1.51 (inactive),-0.125 (inactive),3.21,0.177 (inactive),-0.0134,-0.49,0.332,-0.096
O=C1O[C@H](c2ccccc2)[C@H](c2ccccc2)N2[C@H]1[C@@H](C(=O)O)[C@]1(C(=O)Nc3ccc(C#CC4=CCCCC4)cc31)[C@H]2c1ccccc1OCCO,1.53,1.07 (inactive),1.1 (inactive),-1.55 (inactive),3.1,-0.273 (inactive),0.196,1.05,0.941,-0.313
CCCN1C(=O)[C@]2(CCS(=O)(=O)c3ccccc3)N=C(c3ccc(OCCCO)cc3)O[C@@H]2c2ccccc21,1.54,-0.559 (inactive),-0.0812 (inactive),2.82 (inactive),2.84,1.97 (inactive),0.106,0.866,1.09,-0.0509
CC1CC/C=C\[C@H]2OC34C=CCN(C(C)(C)C)C(=O)[C@H]3N(CCCCCCO)C(=O)[C@@H]4C2C(=O)O1 (stereo not given in full),-0.005,-0.242 (inactive),-0.357 (inactive),-0.19 (inactive),1.4,-0.31 (inactive),-0.183,-0.597,0.0452,-0.371
COCCn1c(C(=O)N2CCCC2)cc2c1C[C@H]1CN(C(=O)c3ccccc3)[C@@](Cc3ccc(F)cc3)(C(=O)OC)[C@@H]21,1.12,-0.339 (inactive),0.0582 (inactive),-0.0799 (inactive),3.84,-0.191 (inactive),0.166,0.126,0.583,0.0843
O=C1C2C=CC(C(O)C3CCCCC3)N(Nc3ccc([N+](=O)[O-])cc3)C2C(=O)N1c1ccccc1 (stereo not given),1.56,0.139 (inactive),0.341 (inactive),3.55 (inactive),3.19,-1.15 (inactive),-0.314,-0.995,-0.273,-0.226
CC1CC/C=C\[C@H]2OC34C=CCN(Cn5nnc6ccccc65)C(=O)[C@H]3N(C(CO)C(C)C)C(=O)[C@@H]4C2C(=O)O1 (stereo not given in full),1.34,-0.973 (inactive),-1.02 (inactive),-0.931 (inactive),3.28,0.309 (inactive),0.0723,-0.772,0.113,-0.0987
